Records with an inconclusive call do not appear. Activity calls are given as the source filed them. Unless noted, calls follow the shape of the full dose curve.
Test system: not listed separately
Assay: Cell Viability - MRC5 (AID 434);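 also: potency is read from the fitted curve at half-maximal effect; cells exposed to compound for 40 hours at 37 °C; potency reflects cytotoxicity seen as loss of intracellular ATP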
Settings: MRC5 lung fibroblast viability, qHTS
Summary of the method: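 MRC5 normal human lung fibroblasts (1500/well) were treated with compounds for 40 hr at 37 °C in complete medium, and viable cells were measured as intracellular ATP by CellTiter-Glo luminescence. AC50 came from Hill fits, normalized to DMSO and 100 uM tamoxifen.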
With CCC(=O)/C=C/C1C(C)=CCCC1(C)C (configuration not stated) the Potency was > 92 µM (inactive).
In the case of CC(=O)CCc1ccccc1, the Potency is reported as > 92 µM (inactive).
In the case of CCCCOCCOCCOCCCC, the Potency is reported as > 92 µM (inactive).
With Cc1cc(C(=O)O)ccc1[N+](=O)[O-] the Potency was > 92 µM (inactive).
With Cc1cccc(C)c1O the Potency was > 92 µM (inactive).
With O=c1[nH][nH]c(=O)c2cc([N+](=O)[O-])ccc12 the Potency was > 92 µM (inactive).
With CC(C)CCOC(=O)/C=C/c1ccccc1 the Potency was > 92 µM (inactive).
For NC(=O)CCCCC(N)=O, the Potency was > 92 µM (inactive).
With ON=C1CCCCC1 the Potency was > 92 µM (inactive).
With CC(=O)Nc1ccccc1C the Potency was > 92 µM (inactive).
In the case of COC(=O)CS, the Potency is reported as > 92 µM (inactive).
With Cc1ccc2cccnc2c1 the Potency was > 92 µM (inactive).
In the case of Cc1cccc([N+](=O)[O-])c1C(=O)O, the Potency is reported as > 92 µM (inactive).
For CCOc1cccc(N)c1, the Potency was > 92 µM (inactive).

Test system: not listed separately
Assay: Cell Viability - SK-N-SH (AID 435);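 also: potency is read from the fitted curve at half-maximal effect; compound exposure lasted 40 h at 37 °C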
Settings: SK-N-SH neuroblastoma cell viability qHTS
Summary of the method: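 Luminescent ATP signal served as the viability read-out after 40 hours of compound treatment of human neuroblastoma SK-N-SH cells. Concentration-response data, scaled between DMSO and 100 uM tamoxifen, gave AC50 values by standard Hill modeling.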
For Cc1cc(C)c(N)cc1C, the Potency was > 92 µM (inactive).
In the case of Cc1cccc2ccccc12, the Potency is reported as > 92 µM (inactive).
With C=C(C)C(=O)OCC(C)C the Potency was > 92 µM (inactive).
With O=Cc1ccc(C(=O)O)cc1 the Potency was > 92 µM (inactive).
In the case of CCOc1cc(OCC)c(C(C)=O)cc1OCC, the Potency is reported as > 92 µM (inactive).
In the case of CCCCC(CC)CNCC(CC)CCCC (configuration not stated), the Potency is reported as > 92 µM (inactive).
With C=CCOC(=O)COCCC(C)C the Potency was > 92 µM (inactive).
With ICCc1ccccc1 the Potency was > 92 µM (inactive).
In the case of Cc1ccccc1C(N)=O, the Potency is reported as > 92 µM (inactive).
For CNC(=O)c1ccccc1, the Potency was > 92 µM (inactive).
For ClCCl, the Potency was > 92 µM (inactive).
With CCOc1ccc(NC(C)=O)cc1N the Potency was > 92 µM (inactive).
With Nc1ccc(F)cc1F the Potency was > 92 µM (inactive).
For CC(=O)c1ccc([N+](=O)[O-])cc1, the Potency was > 92 µM (inactive).
For CCCCN(CCO)CCCC, the Potency was > 92 µM (inactive).
With BrC(Br)C(Br)Br the Potency was > 92 µM (inactive).
With Nc1nc(CC(=O)O)cs1 the Potency was > 92 µM (inactive).
In the case of O=[N+]([O-])c1cc(C(F)(F)F)ccc1Cl, the Potency is reported as > 92 µM (inactive).
With Cc1ccc(C(C)(C)C)cc1 the Potency was > 92 µM (inactive).
With CC(C)=CCl the Potency was > 92 µM (inactive).
With O=Cc1ccc(Cl)cc1 the Potency was > 92 µM (inactive).
With NC(=O)c1cccc([N+](=O)[O-])c1 the Potency was > 92 µM (inactive).
With C=CCn1c(=O)n(CC=C)c(=O)n(CC=C)c1=O the Potency was > 92 µM (inactive).
In the case of Cc1cc(C)cc([N+](=O)[O-])c1, the Potency is reported as > 92 µM (inactive).
With CC(=O)OC(C)C the Potency was > 92 µM (inactive).
For CCC(=O)/C=C/C1C(C)=CCCC1(C)C (configuration not stated), the Potency was > 92 µM (inactive).
For CC(=O)CCc1ccccc1, the Potency was > 92 µM (inactive).
For CCCCOCCOCCOCCCC, the Potency was > 92 µM (inactive).
For Cc1cc(C(=O)O)ccc1[N+](=O)[O-], the Potency was > 92 µM (inactive).
With Cc1cccc(C)c1O the Potency was > 92 µM (inactive).
With O=c1[nH][nH]c(=O)c2cc([N+](=O)[O-])ccc12 the Potency was > 92 µM (inactive).
With CC(C)CCOC(=O)/C=C/c1ccccc1 the Potency was > 92 µM (inactive).
For NC(=O)CCCCC(N)=O, the Potency was > 92 µM (inactive).
With ON=C1CCCCC1 the Potency was > 92 µM (inactive).
In the case of CC(=O)Nc1ccccc1C, the Potency is reported as > 92 µM (inactive).
For COC(=O)CS, the Potency was > 92 µM (inactive).
With Cc1ccc2cccnc2c1 the Potency was > 92 µM (inactive).
For Cc1cccc([N+](=O)[O-])c1C(=O)O, the Potency was > 92 µM (inactive).
With CCOc1cccc(N)c1 the Potency was > 92 µM (inactive).

Target: Mitogen-activated protein kinase 10 (Mus musculus) (UniProt Q61831)
Assay: JNK3 AlphaScreen Assay (AID 530; active = well fitted curve in either direction with a large enough effect, not every such curve was filed as active;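 also: kinase came from lysate of stimulated human HepG2 cells; signal reports phosphorylation of biotinylated GST-cJun 1-79 at Ser73 with 10 µM ATP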)
Settings: JNK3 lysate, c-Jun phosphorylation; series mostly up to 57.1 µM
Summary of the method: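 JNK3 came from HepG2 lysates pre-activated with IL-1beta and TNF-alpha and phosphorylated biotinylated GST-cJun (1-79) at 10 uM ATP, pH 7.6, room temperature. Compounds were titrated. AlphaScreen signal used anti-phospho-cJun (Ser73) antibody.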
For Cc1cc(C)c(N)cc1C, the outcome was “inactive”.
In the case of Cc1cccc2ccccc12, the outcome is reported as “inactive”.
For C=C(C)C(=O)OCC(C)C, the outcome was “inactive”.
In the case of O=Cc1ccc(C(=O)O)cc1, the outcome is reported as “inactive”.
For CCOc1cc(OCC)c(C(C)=O)cc1OCC, the outcome was “inactive”.
For CCCCC(CC)CNCC(CC)CCCC (configuration not stated), the outcome was “inactive”.
For C=CCOC(=O)COCCC(C)C, the outcome was “inactive”.
In the case of ICCc1ccccc1, the outcome is reported as “inactive”.
With Cc1ccccc1C(N)=O the outcome was “inactive”.
With CNC(=O)c1ccccc1 the outcome was “inactive”.
In the case of ClCCl, the outcome is reported as “inactive”.
In the case of CCOc1ccc(NC(C)=O)cc1N, the outcome is reported as “inactive”.
In the case of Nc1ccc(F)cc1F, the outcome is reported as “inactive”.
In the case of CC(=O)c1ccc([N+](=O)[O-])cc1, the outcome is reported as “inactive”.
For CCCCN(CCO)CCCC, the outcome was “inactive”.
With BrC(Br)C(Br)Br the outcome was “inactive”.
For Nc1nc(CC(=O)O)cs1, the outcome was “inactive”.
In the case of O=[N+]([O-])c1cc(C(F)(F)F)ccc1Cl, the outcome is reported as “inactive”.
In the case of Cc1ccc(C(C)(C)C)cc1, the outcome is reported as “inactive”.
With CC(C)=CCl the outcome was “inactive”.
In the case of O=Cc1ccc(Cl)cc1, the outcome is reported as “inactive”.
In the case of NC(=O)c1cccc([N+](=O)[O-])c1, the outcome is reported as “inactive”.
With C=CCn1c(=O)n(CC=C)c(=O)n(CC=C)c1=O the outcome was “inactive”.
For Cc1cc(C)cc([N+](=O)[O-])c1, the outcome was “inactive”.
In the case of CC(=O)OC(C)C, the outcome is reported as “inactive”.
With CCC(=O)/C=C/C1C(C)=CCCC1(C)C (configuration not stated) the outcome was “inactive”.
In the case of CC(=O)CCc1ccccc1, the outcome is reported as “inactive”.
For CCCCOCCOCCOCCCC, the outcome was “inactive”.
For Cc1cc(C(=O)O)ccc1[N+](=O)[O-], the outcome was “inactive”.
For Cc1cccc(C)c1O, the outcome was “inactive”.
With O=c1[nH][nH]c(=O)c2cc([N+](=O)[O-])ccc12 the outcome was “inactive”.
In the case of CC(C)CCOC(=O)/C=C/c1ccccc1, the outcome is reported as “inactive”.
With NC(=O)CCCCC(N)=O the outcome was “inactive”.
For ON=C1CCCCC1, the outcome was “inactive”.
In the case of CC(=O)Nc1ccccc1C, the outcome is reported as “inactive”.
In the case of COC(=O)CS, the outcome is reported as “inactive”.
In the case of Cc1ccc2cccnc2c1, the outcome is reported as “inactive”.
For Cc1cccc([N+](=O)[O-])c1C(=O)O, the outcome was “inactive”.
With CCOc1cccc(N)c1 the outcome was “inactive”.
